Reference: the supplement of paper PMC6992640
Counter-ions that a name gives are not always drawn.

Each compound was assayed on WHIM30 (cells of a triple-negative basal-like breast cancer xenograft) (assay: cell viability of combination (% of vehicle); higher = less cytotoxic). Settings: 1 µM; 72 h; partner dose: 10 nM.
Experimental: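 PDX cells were treated for 72 h with each drug at 1 µM plus carfilzomib (10 nM; 100 nM for WHIM2). Luciferase viability is expressed as percent of vehicle.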

| Structure (SMILES) | cell viability of combination |
| --- | --- |
| CN1CCC(COc2cnc(-c3cccc(Cn4nc(-c5cccc(C#N)c5)ccc4=O)c3)nc2)CC1 + CC(C)C[C@H](NC(=O)[C@H](CCc1ccccc1)NC(=O)CN1CCOCC1)C(=O)N[C@@H](Cc1ccccc1)C(=O)N[C@@H](CC(C)C)C(=O)[C@@]1(C)CO1 [Carfilzomib] | 26.9 |
| O=C(NC1CCN(CCCCC2(C(=O)NCC(F)(F)F)c3ccccc3-c3ccccc32)CC1)c1ccccc1-c1ccc(C(F)(F)F)cc1 [Lomitapide] + CC(C)C[C@H](NC(=O)[C@H](CCc1ccccc1)NC(=O)CN1CCOCC1)C(=O)N[C@@H](Cc1ccccc1)C(=O)N[C@@H](CC(C)C)C(=O)[C@@]1(C)CO1 [Carfilzomib] | 9.93 |
| CC[C@@]1(O)C(=O)OCc2c1cc1n(c2=O)Cc2cc3c(CN(C)C)c(O)ccc3nc2-1 [Topotecan] + CC(C)C[C@H](NC(=O)[C@H](CCc1ccccc1)NC(=O)CN1CCOCC1)C(=O)N[C@@H](Cc1ccccc1)C(=O)N[C@@H](CC(C)C)C(=O)[C@@]1(C)CO1 [Carfilzomib] | 7.16 |
| CO[C@H]1/C=C/O[C@@]2(C)Oc3c(C)c(O)c4c(O)c(c(/C=N/N5CCN(C6CCCC6)CC5)c(O)c4c3C2=O)NC(=O)/C(C)=C\C=C\[C@H](C)[C@H](O)[C@@H](C)[C@@H](O)[C@@H](C)[C@H](OC(C)=O)[C@@H]1C [Rifapentine] + CC(C)C[C@H](NC(=O)[C@H](CCc1ccccc1)NC(=O)CN1CCOCC1)C(=O)N[C@@H](Cc1ccccc1)C(=O)N[C@@H](CC(C)C)C(=O)[C@@]1(C)CO1 [Carfilzomib] | 21.9 |
| CS(=O)(=O)O.Cc1c(O)cccc1C(=O)NC(CSc1ccccc1)C(O)CN1CC2CCCCC2CC1C(=O)NC(C)(C)C (stereo not given) [Nelfinavir Mesylate] + CC(C)C[C@H](NC(=O)[C@H](CCc1ccccc1)NC(=O)CN1CCOCC1)C(=O)N[C@@H](Cc1ccccc1)C(=O)N[C@@H](CC(C)C)C(=O)[C@@]1(C)CO1 [Carfilzomib] | 26.7 |
| COc1nc2ccc(Br)cc2cc1[C@@H](c1ccccc1)[C@@](O)(CCN(C)C)c1cccc2ccccc12 [Bedaquiline fumarate] + CC(C)C[C@H](NC(=O)[C@H](CCc1ccccc1)NC(=O)CN1CCOCC1)C(=O)N[C@@H](Cc1ccccc1)C(=O)N[C@@H](CC(C)C)C(=O)[C@@]1(C)CO1 [Carfilzomib] | 22.5 |
| CCOc1cc2ncc(C#N)c(Nc3ccc(F)c(Cl)c3)c2cc1NC(=O)C=CCN(C)C [Pelitinib (EKB-569)] + CC(C)C[C@H](NC(=O)[C@H](CCc1ccccc1)NC(=O)CN1CCOCC1)C(=O)N[C@@H](Cc1ccccc1)C(=O)N[C@@H](CC(C)C)C(=O)[C@@]1(C)CO1 [Carfilzomib] | 5.92 |
| COc1ccc(CN2CCN(C(c3ccc(F)cc3)c3ccc(F)cc3)CC2)c(OC)c1OC.Cl.Cl [Lomerizine HCl] + CC(C)C[C@H](NC(=O)[C@H](CCc1ccccc1)NC(=O)CN1CCOCC1)C(=O)N[C@@H](Cc1ccccc1)C(=O)N[C@@H](CC(C)C)C(=O)[C@@]1(C)CO1 [Carfilzomib] | 15.6 |
| CC(Oc1cc(-c2cnn(C3CCNCC3)c2)cnc1N)c1c(Cl)ccc(F)c1Cl [(R)-Crizotinib] + CC(C)C[C@H](NC(=O)[C@H](CCc1ccccc1)NC(=O)CN1CCOCC1)C(=O)N[C@@H](Cc1ccccc1)C(=O)N[C@@H](CC(C)C)C(=O)[C@@]1(C)CO1 [Carfilzomib] | 27.4 |
| CCOC(=O)C1=C(COCCN)NC(C)=C(C(=O)OC)C1c1ccccc1Cl (stereo not given) [Amlodipine] + CC(C)C[C@H](NC(=O)[C@H](CCc1ccccc1)NC(=O)CN1CCOCC1)C(=O)N[C@@H](Cc1ccccc1)C(=O)N[C@@H](CC(C)C)C(=O)[C@@]1(C)CO1 [Carfilzomib] | 15.8 |
| Cl.Clc1ccccc1CN1CCc2sccc2C1 [Ticlopidine HCl] + CC(C)C[C@H](NC(=O)[C@H](CCc1ccccc1)NC(=O)CN1CCOCC1)C(=O)N[C@@H](Cc1ccccc1)C(=O)N[C@@H](CC(C)C)C(=O)[C@@]1(C)CO1 [Carfilzomib] | 16 |
| CCCCCCCCCCCCCCCCOP(=O)([O-])OCC[N+](C)(C)C [Miltefosine] + CC(C)C[C@H](NC(=O)[C@H](CCc1ccccc1)NC(=O)CN1CCOCC1)C(=O)N[C@@H](Cc1ccccc1)C(=O)N[C@@H](CC(C)C)C(=O)[C@@]1(C)CO1 [Carfilzomib] | 22.7 |
| Cc1ccc(-n2[nH]c(C)c(NN=C3C=CC=C(c4cccc(C(=O)O)c4)C3=O)c2=O)cc1C [Eltrombopag] + CC(C)C[C@H](NC(=O)[C@H](CCc1ccccc1)NC(=O)CN1CCOCC1)C(=O)N[C@@H](Cc1ccccc1)C(=O)N[C@@H](CC(C)C)C(=O)[C@@]1(C)CO1 [Carfilzomib] | 19.8 |
| CC(C)(C)NC(=O)C1CC2CCCCC2CN1CC(O)C(Cc1ccccc1)NC(=O)C(CC(N)=O)NC(=O)c1ccc2ccccc2n1.CS(=O)(=O)O (stereo not given) [Saquinavir mesylate] + CC(C)C[C@H](NC(=O)[C@H](CCc1ccccc1)NC(=O)CN1CCOCC1)C(=O)N[C@@H](Cc1ccccc1)C(=O)N[C@@H](CC(C)C)C(=O)[C@@]1(C)CO1 [Carfilzomib] | 22.9 |
| COC(=O)c1ccc2c(c1)NC(=O)C2=C(Nc1ccc(N(C)C(=O)CN2CCN(C)CC2)cc1)c1ccccc1 [Nintedanib (BIBF 1120)] + CC(C)C[C@H](NC(=O)[C@H](CCc1ccccc1)NC(=O)CN1CCOCC1)C(=O)N[C@@H](Cc1ccccc1)C(=O)N[C@@H](CC(C)C)C(=O)[C@@]1(C)CO1 [Carfilzomib] | 24.9 |
| CC(C)c1nc(N(C)S(C)(=O)=O)nc(-c2ccc(F)cc2)c1C=CC(O)CC(O)CC(=O)[O-].CC(C)c1nc(N(C)S(C)(=O)=O)nc(-c2ccc(F)cc2)c1C=CC(O)CC(O)CC(=O)[O-].[Ca+2] (stereo not given) [Rosuvastatin Calcium] + CC(C)C[C@H](NC(=O)[C@H](CCc1ccccc1)NC(=O)CN1CCOCC1)C(=O)N[C@@H](Cc1ccccc1)C(=O)N[C@@H](CC(C)C)C(=O)[C@@]1(C)CO1 [Carfilzomib] | 19.6 |
| Nc1ccn(C2OC(CO)C(O)C2O)c(=O)n1 (stereo not given) [Cytarabine] + CC(C)C[C@H](NC(=O)[C@H](CCc1ccccc1)NC(=O)CN1CCOCC1)C(=O)N[C@@H](Cc1ccccc1)C(=O)N[C@@H](CC(C)C)C(=O)[C@@]1(C)CO1 [Carfilzomib] | 19.3 |
| Br.Cc1ccc(Sc2ccccc2N2CCNCC2)c(C)c1 + CC(C)C[C@H](NC(=O)[C@H](CCc1ccccc1)NC(=O)CN1CCOCC1)C(=O)N[C@@H](Cc1ccccc1)C(=O)N[C@@H](CC(C)C)C(=O)[C@@]1(C)CO1 [Carfilzomib] | 15.7 |
| Cc1ccc(NC(=O)c2ccc(CN3CCN(C)CC3)cc2)cc1Nc1nc(-c2cccnc2)cs1 [Masitinib (AB1010)] + CC(C)C[C@H](NC(=O)[C@H](CCc1ccccc1)NC(=O)CN1CCOCC1)C(=O)N[C@@H](Cc1ccccc1)C(=O)N[C@@H](CC(C)C)C(=O)[C@@]1(C)CO1 [Carfilzomib] | 28.7 |
| COc1ccccc1OCCNCC(O)COc1cccc2[nH]c3ccccc3c12 (stereo not given) [Carvedilol] + CC(C)C[C@H](NC(=O)[C@H](CCc1ccccc1)NC(=O)CN1CCOCC1)C(=O)N[C@@H](Cc1ccccc1)C(=O)N[C@@H](CC(C)C)C(=O)[C@@]1(C)CO1 [Carfilzomib] | 20.7 |
